HEK293 tox: kills HEK 293 cells. HEK 293 viability, ATP luminescence (CellTiter-Glo), 48-72 h. Potency, µM (top dose mostly 115 µM), actives largely listed as inhibitors. 94,000 tested, 6.6% active. AID 1345083; also: nearly all actives have a fitted effect of over 60% in size
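HEK 293 cells at 250 cells/well were exposed to compounds by pintool transfer for 48 or 72 hr at 37 degree Celsius, 5% CO2. Viability was read as ATP-coupled luminescence with CellTiter-Glo after 10 min at room temperature.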
GPT2 inh: blocks human glutamate pyruvate transaminase 2. Q8TD30. Recombinant GPT2, coupled pyruvate oxidase/HRP Amplex Red fluorescence. Potency, µM (doses to about 57.7 µM), most hits filed as inhibitors. 100,000 tested, 0.25% active; also: nearly all actives have a fitted effect of over 60% in size
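Inhibition is scored from Amplex Red fluorescence generated when pyruvate oxidase and HRP act on pyruvate released by GPT2. Reactions contain 10ng/uL enzyme, 250uM a-KG and 2mM L-alanine and run 30 min at room temperature.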
FLuc inh: inhibitors of firefly (Photinus pyralis) luciferase; AID 1347043; Potency, µM (highest dose often 115 µM), usual class: inhibitors; purified P. pyralis luciferase, luminescence, biochemical; 76,000 tested, 2.5% active; also: nearly all actives have a fitted effect of over 65% in size
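Purified P. pyralis luciferase (10nM final) in 50mM Tris acetate pH 7.5, 10mM Mg acetate, 0.01% Tween-20, 0.05% BSA with 10uM D-luciferin and 10uM ATP. Compounds titrated qHTS. Luminescence imaged on CCD.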
3T3 cytotox: cytotoxic compounds in NIH 3T3 cells; NIH 3T3 viability, CellTiter-Glo ATP luminescence, 48-72 h; Potency, µM (doses to about 96.7 µM), actives largely listed as inhibitors; 94,000 tested, 4.3% active; AID 1345082; also: nearly all actives have a fitted effect of over 55% in size
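NIH 3T3 cells at 400 cells/well received 23 nL of compound by pintool and were incubated 48 or 72 h at 37 °C. Viability was read as ATP-coupled CellTiter-Glo luminescence.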
NPR1 antag: human Npr1 receptor antagonism; AID 1347048; HEK293 hNpr1 GloSensor cGMP, ANP-stimulated luminescence; Potency, µM (titrated, usually from 46.3 µM), actives largely listed as inhibitors; 76,000 tested, 1.6% active; P16066; calls by dose curve; also: nearly all actives have a fitted effect of over 60% in size
Target sequence (P16066 whole entry, looked up): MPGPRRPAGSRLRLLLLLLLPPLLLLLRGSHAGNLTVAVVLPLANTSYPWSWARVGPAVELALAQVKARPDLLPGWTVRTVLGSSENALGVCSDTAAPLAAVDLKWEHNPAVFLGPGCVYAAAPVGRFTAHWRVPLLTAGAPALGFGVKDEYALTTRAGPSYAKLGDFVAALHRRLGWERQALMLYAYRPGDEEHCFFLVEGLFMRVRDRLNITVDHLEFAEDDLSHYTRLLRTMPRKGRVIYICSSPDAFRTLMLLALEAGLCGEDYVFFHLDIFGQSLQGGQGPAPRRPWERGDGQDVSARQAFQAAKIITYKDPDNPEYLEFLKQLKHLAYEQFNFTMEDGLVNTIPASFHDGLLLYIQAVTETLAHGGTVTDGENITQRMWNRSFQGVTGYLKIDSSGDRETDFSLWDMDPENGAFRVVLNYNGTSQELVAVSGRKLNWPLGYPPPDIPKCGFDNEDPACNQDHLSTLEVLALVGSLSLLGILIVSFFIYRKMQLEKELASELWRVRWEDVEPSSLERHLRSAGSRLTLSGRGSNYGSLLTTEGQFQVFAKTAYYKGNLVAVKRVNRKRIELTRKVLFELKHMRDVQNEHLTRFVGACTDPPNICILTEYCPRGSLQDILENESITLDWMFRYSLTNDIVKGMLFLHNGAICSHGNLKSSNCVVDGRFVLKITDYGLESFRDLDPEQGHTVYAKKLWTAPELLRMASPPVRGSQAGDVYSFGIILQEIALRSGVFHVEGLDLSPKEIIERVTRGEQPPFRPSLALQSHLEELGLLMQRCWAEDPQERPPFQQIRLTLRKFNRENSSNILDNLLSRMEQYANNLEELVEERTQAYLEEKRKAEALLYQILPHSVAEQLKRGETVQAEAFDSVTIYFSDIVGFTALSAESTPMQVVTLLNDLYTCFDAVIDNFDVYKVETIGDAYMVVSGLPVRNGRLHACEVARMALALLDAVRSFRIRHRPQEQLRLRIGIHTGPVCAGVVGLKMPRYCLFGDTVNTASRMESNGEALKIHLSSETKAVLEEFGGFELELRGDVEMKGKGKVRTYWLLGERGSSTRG
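Compound pre-incubated 30 min at room temperature on GloSensor-loaded HEK293 cells stably carrying hNpr1 and the pGS-40F cGMP biosensor. Stimulation uses hNppA at 0.1 nM final; luminescence is taken at baseline and 20 min post-agonist.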
NPR1 antag cnf: confirmation of human Npr1 natriuretic peptide receptor antagonists | HEK293 hNpr1 cGMP GloSensor luminescence, ANP-stimulated | 1,400 tested, 76% active | shares compounds with NPR1 antag | Potency, µM (doses to about 57.6 µM), most hits filed as inhibitors | AID 1347044; calls by dose curve; also: nearly all actives have a fitted effect of over 70% in size
NPR2 antag: hNpr2 antagonism, selectivity versus Npr1 | shares compounds with NPR1 antag | HEK293 hNpr2 GloSensor cGMP luminescence, CNP-stimulated | Potency, µM (top dose mostly 57.6 µM), hits mostly inhibitors | 1,400 tested, 67% active | AID 1347046; calls by dose curve; also: nearly all actives have a fitted effect of over 70% in size
FLuc inh counter: FLuc enzyme inhibition, Npr1 counter-screen | shares compounds with NPR1 antag | purified FLuc enzyme, luminescence, Km substrate | Potency, µM (top dose mostly 57.6 µM), usual class: inhibitors | 1,400 tested, 0.7% active | AID 1347047
GloSensor ctrl: reduces cGMP signal in GloSensor control cells; shares compounds with NPR1 antag; Potency, µM (doses to about 57.6 µM), most hits filed as inhibitors; AID 1347051; 1,400 tested, 69% active; HEK293 GloSensor cGMP, SNP-stimulated, luminescence; calls by dose curve; also: nearly all actives have a fitted effect of over 70% in size
Large screens that a line does not name were inactive (follow-up assays come after a bar, where shown). Most compounds without a hit are left out; they make up all but 10% or so of the library. Unless noted, calls follow the shape of the dose curve; as a rule, active = well fitted curve in the direction sought with a large enough effect; inconclusive = small, poorly fitted or top-dose-only effect, or another doubt; inactive = no such curve, though single readings can be large; an effect the other way counts as inactive or inconclusive.

O=C(C[C@@H]1CCNC[C@@H]1Cc1cc(CSc2ccccc2)on1)NC1CC1	none
Cc1cc(=O)n(CC(=O)Nc2ccc(Cl)cc2)c(N2CCc3ccccc3C2)n1	HEK293 tox inconclusive, 3T3 cytotox inconclusive
COc1ccc(S(=O)(=O)N[C@H]2C[C@@H](c3nc(-c4ccc(OC(F)(F)F)cc4)no3)N(C)C2)cc1	HEK293 tox inconclusive, GPT2 inh inconclusive, 3T3 cytotox inconclusive, NPR1 antag 11µM | NPR1 antag cnf 22µM | NPR2 antag 22µM | FLuc inh counter inactive | GloSensor ctrl 17µM
COc1cccc(CN2C[C@@H](CO)[C@H](C(=O)NC3CC3)C2)c1OC	none
CC(C)CCN1CCC2(C1)C(=NC1CCCC1)NC(=O)N2c1cc(F)cc(F)c1 (centres undefined)	HEK293 tox inconclusive, 3T3 cytotox inconclusive (no result: FLuc inh, NPR1 antag)
O=C(c1[nH]nc2c1CCc1ccccc1-2)N1CCC(c2noc(-c3cccnc3)n2)C1 (centres undefined)	HEK293 tox 35µM, 3T3 cytotox inconclusive, NPR1 antag 13µM | NPR1 antag cnf 22µM | NPR2 antag 24µM | FLuc inh counter inactive | GloSensor ctrl 22µM
COc1ccc(NC(=O)Cc2c[nH]c3ncc(-c4ccccc4C)cc23)cc1	HEK293 tox 79µM, 3T3 cytotox inconclusive, NPR1 antag 35µM | NPR1 antag cnf 25µM | NPR2 antag 18µM | FLuc inh counter inactive | GloSensor ctrl 31µM
Cc1cc(=O)n(CC(=O)Nc2cccc(Cl)c2)c(N2CCc3ccccc3C2)n1	HEK293 tox inconclusive, 3T3 cytotox 14µM, NPR1 antag 20µM | NPR1 antag cnf inactive | NPR2 antag inactive | FLuc inh counter inactive | GloSensor ctrl inconclusive
CC(NC(=O)c1coc(COc2ccc(F)cc2Cl)n1)c1cnn(C)c1 (centres undefined)	3T3 cytotox inconclusive
Cc1ccc(C(=O)N2CCC3(CC2)NCCc2c3[nH]c3ccccc23)s1	HEK293 tox inconclusive, 3T3 cytotox inconclusive
CC(C)NC(=O)c1cc(C(C)(C)C)c2cccn2n1	none (no result: FLuc inh, NPR1 antag)
CCn1cc(-c2ccc(C)cc2)cc1C(=O)N1CCN(c2ccccn2)CC1	HEK293 tox 32µM, GPT2 inh inconclusive, 3T3 cytotox 35µM, NPR1 antag 14µM | NPR1 antag cnf 19µM | NPR2 antag 19µM | FLuc inh counter inactive | GloSensor ctrl 15µM
Cc1cccc(CN2CCCn3nc(C)c(-c4ccccc4-c4ccccc4)c32)n1	HEK293 tox inconclusive, 3T3 cytotox 13µM, NPR1 antag 16µM | NPR1 antag cnf 11µM | NPR2 antag 28µM | FLuc inh counter inactive | GloSensor ctrl 7.9µM
O=C(c1ccncc1)N1CC2CCC(C1)N2Cc1ccc(-c2ccsc2)cc1	HEK293 tox inconclusive, 3T3 cytotox inconclusive, NPR1 antag 2.5µM | NPR1 antag cnf 6.9µM | NPR2 antag 6.9µM | FLuc inh counter inactive | GloSensor ctrl 6.1µM
CCOc1ccccc1N1CCN(C(=O)CCn2ccn3nc4c(c3c2=O)CCCC4)CC1	NPR1 antag inconclusive | NPR1 antag cnf inconclusive | NPR2 antag inconclusive | FLuc inh counter inactive | GloSensor ctrl inactive
COc1ccc(C2Cn3nnc(C(=O)N4CCN(C(=O)c5cccc(C)c5)CC4)c3CO2)cc1 (centres undefined)	HEK293 tox 8.9µM, 3T3 cytotox inconclusive, NPR1 antag 14µM | NPR1 antag cnf 19µM | NPR2 antag 22µM | FLuc inh counter inactive | GloSensor ctrl 14µM
COC(=O)CNC(=O)C1CCN(Cc2ccccc2-c2ccc(C)c(Cl)c2)CC1	3T3 cytotox inconclusive (no result: GPT2 inh, FLuc inh, NPR1 antag)
COc1cccc(CC(=O)N2CCCn3nc(C)c(-c4ccccc4-c4ccccc4)c32)c1	HEK293 tox inconclusive, 3T3 cytotox 79µM, NPR1 antag inconclusive | NPR1 antag cnf inconclusive | NPR2 antag 31µM | FLuc inh counter inactive | GloSensor ctrl inactive
COc1ccc(Nc2ccnc(N3CCC(N[S+](=O)([O-])c4ccccc4)CC3)n2)cc1	HEK293 tox inconclusive, 3T3 cytotox inconclusive (no result: FLuc inh, NPR1 antag)
Cc1nn2c(c1-c1ccccc1Oc1ccccc1)N(C(=O)Cc1cccc(F)c1)CCC2	HEK293 tox inconclusive, GPT2 inh inconclusive, 3T3 cytotox 40µM, NPR1 antag inconclusive | NPR1 antag cnf inconclusive | NPR2 antag inconclusive | FLuc inh counter inactive | GloSensor ctrl inactive
COCc1nc2nc(-c3ccccc3)c(-c3cccc(CO)c3)cc2n1C	FLuc inh inconclusive, 3T3 cytotox inconclusive
CCc1[nH]c2c(CNC(=O)CC3C(=O)NCCN3C(C)C)cc(C)cc2c1C (centres undefined)	none
CCN(Cc1ccccc1)C(=O)Cn1c(C)ccc(NS(=O)(=O)c2ccccc2)c1=O	HEK293 tox inconclusive, GPT2 inh inconclusive
CN(CC1CCOCC1)C(=O)NCCc1ccccc1	FLuc inh inconclusive
COCCC(=O)N[C@@H]1CN(S(C)(=O)=O)C[C@H]1CN(C)C	none
CCc1ccc(NC(=O)c2cc3n(n2)CC(c2ccc(Cl)cc2)OC3)cc1 (centres undefined)	HEK293 tox inconclusive, 3T3 cytotox inconclusive, NPR1 antag 11µM | NPR1 antag cnf 22µM | NPR2 antag inconclusive | FLuc inh counter inactive | GloSensor ctrl inconclusive
Cc1ccc(C2NC(=O)N(CC(=O)Nc3ccc4c(c3)OCCO4)C3=C2C(=O)OC3)cc1 (centres undefined)	HEK293 tox inconclusive
COc1cc(NC(=O)Cn2c(N3CCC(C)CC3)nc(C)cc2=O)cc(OC)c1	HEK293 tox inconclusive, 3T3 cytotox inconclusive, NPR1 antag 6.3µM | NPR1 antag cnf 9.7µM | NPR2 antag 12µM | FLuc inh counter inactive | GloSensor ctrl 6.9µM
C[C@@H]1CC[C@]2(C)C3(C)CC[C@@]2(OC3=O)[C@@]12C[C@H](c1ccoc1)OC2=O	none (no result: HEK293 tox, FLuc inh, 3T3 cytotox, NPR1 antag)

Screens deposited in PubChem by National Center for Advancing Translational Sciences (NCATS).
